Screening data as filed in PubChem BioAssay.
Fam108B inh: blocks mouse Fam108B hydrolase in RBBP9 counter-screen; recombinant Fam108B, FP-Rh probe fluorescence polarization; inhibition, % at 9.51 µM; 300,000 tested, 0.33% active; AID 1947;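 active means inhibition above the screen mean inhibition plus 3 SD, computed separately per campaign, cut at about 18% in these data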;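 further: inhibitors lower polarization as less probe binds the enzyme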
PAFAH2 FP inh: PAFAH2 (human) inhibition; Q99487; recombinant PAFAH2, FP-rhodamine activity probe, fluorescence polarization; inhibition, % at 3.39 µM; 340,000 tested, 0.99% active; AID 492956;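 active means inhibition above the mean over all tested compounds plus 3 SD, cut at about 30% in these data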;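 further: inhibitors block probe labeling of enzyme so polarization drops; 0% = enzyme with DMSO and 100% = wells lacking PAFAH2 protein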
PME-1 primary: blocks human protein phosphatase methylesterase 1. Q9Y570. recombinant PME-1, FP-Rh probe fluorescence polarization. inhibition, % at 5.9 µM. 320,000 tested, 0.53% active. AID 2130;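 active means inhibition above the campaign mean of all compounds plus 3 SD, cut at about 26% in these data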;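 further: competitive labeling of PME-1 active site by serine hydrolase directed probe; 0% = PME-1 with DMSO and 100% = wells lacking PME-1 enzyme; inhibitors block probe labeling so polarization falls and inhibition rises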
pPAFAH FP inh: inhibitors of human plasma PAF acetylhydrolase (pPAFAH). Q13093. recombinant pPAFAH, FP-rhodamine probe fluorescence polarization. inhibition, % at 3.39 µM. 330,000 tested, 1.5% active. AID 463082;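 active means inhibition above the mean inhibition across the screen plus 3 SD, cut at about 25% in these data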;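 further: inhibitors block binding of the rhodamine activity-based probe so polarization drops; 0% = enzyme with DMSO and 100% = wells lacking pPAFAH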
Target sequence (Q13093 whole entry, looked up): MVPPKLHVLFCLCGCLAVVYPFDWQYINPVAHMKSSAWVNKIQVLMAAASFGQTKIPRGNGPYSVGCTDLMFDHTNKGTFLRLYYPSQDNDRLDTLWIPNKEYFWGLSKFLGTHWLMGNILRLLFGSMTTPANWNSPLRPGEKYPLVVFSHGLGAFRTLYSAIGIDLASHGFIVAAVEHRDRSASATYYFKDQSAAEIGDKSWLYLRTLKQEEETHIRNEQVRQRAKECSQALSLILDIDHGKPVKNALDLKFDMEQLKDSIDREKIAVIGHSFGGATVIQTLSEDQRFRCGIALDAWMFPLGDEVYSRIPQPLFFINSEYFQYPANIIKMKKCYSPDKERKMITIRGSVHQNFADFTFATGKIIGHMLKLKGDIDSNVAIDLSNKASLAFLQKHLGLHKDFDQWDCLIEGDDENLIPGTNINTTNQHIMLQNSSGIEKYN
PAFAH1B3 FP inh: blocks human PAF acetylhydrolase 1B catalytic subunit 3; AID 492972; inhibition, % at 3.39 µM; 340,000 tested, 0.28% active; recombinant PAFAH1B3, FP-rhodamine probe, fluorescence polarization;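 active means inhibition above the screen-wide average of all tested compounds plus 3 SD, cut at about 25% in these data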;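 further: 0% = enzyme with DMSO only and 100% = wells lacking PAFAH1B3 protein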
PAFAH1B2 inh: inhibitors of human PAFAH1B2; P68402; recombinant PAFAH1B2, FP-rhodamine activity probe, fluorescence polarization; inhibition, % at 3.39 µM; 340,000 tested, 1.2% active; AID 492953;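 active means inhibition above the mean of all tested compounds plus 3 SD, cut at about 24% in these data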;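 further: 0% = enzyme with DMSO and 100% = wells lacking PAFAH1B2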
Target sequence (P68402 whole entry, looked up): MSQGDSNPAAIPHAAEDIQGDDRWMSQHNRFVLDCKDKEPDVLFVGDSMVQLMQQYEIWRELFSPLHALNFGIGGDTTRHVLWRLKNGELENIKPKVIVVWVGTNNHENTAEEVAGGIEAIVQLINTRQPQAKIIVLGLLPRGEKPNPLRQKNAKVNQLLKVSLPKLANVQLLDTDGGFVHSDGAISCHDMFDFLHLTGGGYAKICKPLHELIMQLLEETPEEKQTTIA
pPAFAH confirm: confirmation of human plasma PAF acetylhydrolase (pPAFAH) inhibitors; 2,300 tested, 72% active; AID 463230; inhibition, % at 3.39 µM; shares compounds with pPAFAH FP inh; recombinant pPAFAH, FP-Rh probe fluorescence polarization;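 active means mean inhibition of the triplicate above the hit cutoff set for the earlier primary screen, cut at about 25% in these data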;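 further: 0% = enzyme with DMSO and 100% = wells lacking pPAFAH enzyme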
PAFAH2 confirm: confirmation of human PAFAH2 inhibitors | shares compounds with PAFAH2 FP inh | recombinant PAFAH2, FP-rhodamine activity probe, fluorescence polarization | inhibition, % at 3.39 µM | 2,300 tested, 65% active;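 active means mean inhibition over three repeats above a set limit taken from the earlier primary screen, cut at about 30% in these data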;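 further: inhibitor blocks binding of rhodamine activity probe so polarization falls; 0% = enzyme with DMSO and 100% = wells lacking PAFAH2 protein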
Active calls of the source: *; . = not tested or not shown. Only some compounds are listed: those with a hit (about 2.8% of all), similar ones and a draw of the others.

SMILES | Fam108B inh | PAFAH2 FP inh | PME-1 primary | pPAFAH FP inh | PAFAH1B3 FP inh | PAFAH1B2 inh | PAFAH2 confirm | others
Cn1cccc1/C=C1/C(=O)NC(=S)N(Cc2ccc(F)cc2)C1=O | 16 | 44* | 5 | 61* | 3 | 55* | . | pPAFAH confirm=45*
CCC(C)n1c(O)c(C=NCCN2CCOCC2)c(=O)[nH]c1=S (centres undefined) | -1 | 25 | -5 | 7 | 7 | 3 | .
CCCCN1C(=O)/C(=C/c2ccc(N(C)C)cc2)C(=O)N(Cc2ccco2)C1=O | -20 | -24 | -28 | 36* | -32 | -13 | . | pPAFAH confirm=-1
C[C@@]1(CO)[C@H](O)CC[C@@]2(C)[C@H]1CC[C@H]1C[C@@H]3C[C@@]12CC[C@]3(O)CO | 0 | . | -7 | -2 | . | . | .
COc1ccc2nc3c(C)n(C)ccc-3c2c1 | . | 2 | . | . | 7 | -3 | .
O=[N+]([O-])c1ccc(N2CCCC2)cc1N/N=C1\CN2CCC1CC2 | 3 | 2 | 3 | 8 | 2 | 3 | .
Brc1ccc(CN2CCNCC2)s1 | 0 | 9 | 0 | 3 | 4 | -1 | .
CC12CCC(=O)C=C1CCC1C2CCC2(C)C(O)CCC12 (centres undefined) | -1 | 34* | -1 | 0 | 5 | -2 | -5
O=C(N/N=C1/CN2CCC1CC2)c1cc2ccccc2cc1O | 9 | 10 | 9 | 40* | 17 | 8 | . | pPAFAH confirm=9
CC(C)CN1CCN(Cc2c(F)cccc2Cl)CC1CCO (centres undefined) | -3 | -5 | -2 | 1 | 2 | 9 | .
Cc1cccc(N2C(=O)NC(=O)/C(=C\c3cc(C)n(-c4sc5c(c4C#N)CCCC5)c3C)C2=O)c1C | -3 | 33* | 2 | 9 | 8 | 3 | 22
O=C1N(CN2CCOCC2)c2ccccc2C1(O)c1c[nH]c2ccccc12 (centres undefined) | 1 | -8 | -9 | -3 | 0 | 3 | .
COc1ccc(N2C(=O)NC(=O)/C(=C/c3ccc4c(c3)Cc3ccccc3-4)C2=O)cc1 | 2 | . | 0 | 14 | . | . | .
C[N+](C)(C)CC(=O)Nc1ccc(Cl)cc1C(=O)c1ccccc1 | -1 | 3 | -7 | -6 | 12 | 2 | .
O=C1NC(=O)C(=Cc2cc3c(cc2[N+](=O)[O-])OCO3)C(=O)N1 | 0 | 8 | -1 | 3 | 10 | 8 | .
CCC(C)n1c(O)c(/C=N/NC(=O)c2ccncc2)c(=O)[nH]c1=S (centres undefined) | 3 | 58* | 1 | 6 | 5 | 1 | 62*
O=c1[nH]c(=S)n(C2CC2)c(O)c1/C=N/Nc1ccccc1 | 5 | 10 | -4 | 8 | 7 | 10 | .
CCCCCCCCN=Cc1c(O)[nH]c(=O)[nH]c1=O | 0 | . | 3 | 62* | . | . | . | pPAFAH confirm=1
O=P(Oc1ccccc1)(Oc1ccccc1)C(O)c1ccccc1 (centres undefined) | 2 | 30* | 46* | 3 | 4 | 2 | 16
O=C(c1cc(F)ccc1F)C1CCCN(Cc2ccc3nonc3c2)C1 (centres undefined) | 2 | 1 | -3 | 7 | 1 | 3 | .
O=C(N/N=C/C1C(=O)NC(=S)N(c2ccccc2)C1=O)c1cc(Br)c(O)c(Br)c1 (centres undefined) | 3 | 37* | -5 | 24 | 8 | 20 | 27
COc1cc2c(cc1OC)-c1c(OC)c(OC)c(OC)c3ccnc(c13)C2=O | 8 | . | 1 | 38* | . | . | . | pPAFAH confirm=19
COP(=O)(OC)/C(C=O)=N/Nc1ccc([N+](=O)[O-])cc1 | 4 | 0 | 7 | -1 | 11 | 10 | .
NC(=O)Nc1ccc(C(=O)OCC(=O)Nc2ccc(Cl)cc2C(=O)c2ccccc2)cc1 | -4 | 70* | -23 | 3 | -4 | -1 | 52*
N#C/C(N)=C(/N)C#N | . | 3 | -5 | 2 | 3 | -1 | .
SMILES | Fam108B inh | PAFAH2 FP inh | PME-1 primary | pPAFAH FP inh | PAFAH1B3 FP inh | PAFAH1B2 inh | PAFAH2 confirm | others
O=C1NC(=O)C(CCc2ccncc2)(CCc2ccncc2)C(=O)N1C1CCCCC1 | 5 | 1 | -1 | 5 | 7 | 0 | .
CN(C)C1C(=O)C(C(N)=O)=C(O)C2(O)C(=O)C3=C(O)c4c(O)cccc4C(C)(O)C3CC12 (centres undefined) | 9 | -9 | -7 | 36* | 7 | 6 | . | pPAFAH confirm=-1
O=C1NC(=O)N(C2CCCCC2)C(=O)C1C1c2ccccc2C(=O)N1Cc1ccccc1 (centres undefined) | 3 | 45* | 2 | 4 | -5 | 17 | 41*
Cc1cc(/C=C2/C(=O)NC(=O)N(Cc3ccco3)C2=O)c(C)n1-c1ccccc1O | -2 | 32* | -13 | 11 | 8 | 5 | 26
O=c1[nH]c(=O)n(Cc2ccccc2)c(O)c1C=Nc1ccc(CN2CCOCC2)cc1 | 4 | 1 | -1 | 7 | -2 | 7 | .
O=C(COC(=O)Cc1ccccc1)Nc1ncc(Cl)cc1Cl | -3 | 0 | -1 | 35* | 4 | -2 | . | pPAFAH confirm=23
CCC(C)n1c(O)c(C=NCCc2ccccc2)c(=O)[nH]c1=S (centres undefined) | -3 | 47* | -2 | 11 | 2 | 2 | 45*
CCC(C)n1c(O)c(C=NCC2CCCO2)c(=O)[nH]c1=S (centres undefined) | 4 | 51* | -2 | 9 | -7 | 2 | 38*
CN(C)[C@@H]1C(=O)C(C(N)=O)=C(O)[C@@]2(O)C(=O)C3=C(O)c4c(O)ccc(Cl)c4[C@@](C)(O)C3C[C@@H]12 (some centres undefined) | . | 10 | . | . | 20 | 10 | .
CCOc1ccc(N2C(=O)/C(=C\c3cccs3)C(=O)NC2=S)cc1 | 4 | . | -8 | -1 | . | . | .
Cc1ccc(N2C(=O)NC(=O)/C(=C\c3cccn3C(C)(C)C)C2=O)cc1 | 3 | 43* | -1 | 1 | 15 | 1 | 29
COCCCN=Cc1c(O)[nH]c(=S)[nH]c1=O | 3 | 3 | 3 | 1 | 13 | 12 | .
CCC(C)n1c(O)c(/C=N/Nc2ccccc2)c(=O)[nH]c1=S (centres undefined) | 1 | 40* | 1 | 9 | 4 | 7 | 8
O=C(N/N=C/c1c(O)n(C2CCCCC2)c(=S)[nH]c1=O)c1ccccc1 | 0 | 6 | -13 | 12 | 19 | 5 | .
Cc1cccc(N2C(=O)NC(=O)/C(=C\c3ccc4c(c3)CCCN4Cc3ccccc3)C2=O)c1 | 4 | 33* | -6 | 11 | -19 | 0 | 37*
C[N+](C)(C)Cc1ccccc1 | -6 | 1 | 2 | 4 | 7 | 2 | .
CCOc1ccc(N2C(=O)/C(=C/c3ccco3)C(=O)NC2=S)cc1 | -7 | 94* | -10 | 16 | 25 | 22 | 63*
